The campaign covered roughly 5,500 compounds. About 2,000 (36%) were called active. About 18% were inconclusive and are not listed. No stated cut-off is given here; in the data, active means normalized growth mostly below about 0.91 (no sharp cut-off); inconclusive means no clear call, values can overlap the other calls; inactive means mostly above about 0.92. Some of the results follow.
Assay: chemical genetic growth profiling, strain panel (AID 1159580);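 further: tested at 20 µM; growth read once vehicle control cultures reached saturation at 30 °C; 1 = growth at the plate median or of vehicle wells; lower values mean less growth of the strain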
Conditions: S. cerevisiae deletion strains, growth OD
[1] = locus YGR078C, strain PAC10, hits give low values
[2] = locus YJL095W, strain BCK1, hits give low values
[3] = locus YMR307W, strain GAS1, hits give low values
[4] = locus YPL055C, strain LGE1, hits give low values

Measured: normalized growth

C=C(C)/C=C1/C=CC(=O)C(C)=C1
inactive: locus YBR229C, strain ROT2, hits give low values 0.99 | locus YOL012C, strain htz1 0.247
active: locus YBR021W, strain FUR4, hits give low values 0.466 | locus YCL029C, strain bik1, hits give low values 0.611 | locus YDL035C, strain GPR1, hits give low values 0.185 | locus YDL074C, strain BRE1, hits give low values 0.26 | locus YDL101C, strain DUN1, hits give low values 0.803 | locus YDL185W, strain tfp1, hits give low values 0.06 | locus YDL192W, strain arf1, hits give low values 0.0749 | locus YDR101C, strain arx1, hits give low values 0.613 | locus YDR162C, strain NBP2, hits give low values 0.208 | locus YDR318W, strain mcm21, hits give low values 0.0733 | locus YDR388W, hits give low values 0.544 | locus YDR502C, strain sam2, hits give low values 0.0764 | locus YEL061C, strain CIN8, hits give low values 0.288 | locus YER110C, hits give low values 0.472 | locus YER155C, strain BEM2, hits give low values 0.27 | locus YER167W, strain BCK2, hits give low values 0.151 | locus YGL078C, strain dbp3, hits give low values 0.0621 | locus YGL086W, strain mad1, hits give low values 0.0823 | locus YGL248W, strain PDE1, hits give low values 0.152 | [1] 0.097 | locus YGR135W, strain pre9, hits give low values 0.129 | locus YGR252W, strain gcn5, hits give low values 0.264 | locus YHR079C, strain IRE1 (second series), hits give low values 0.687 | locus YHR094C, strain hxt1, hits give low values 0.088 | locus YHR129C, strain ARP1, hits give low values 0.107 | locus YHR200W, strain rpn10, hits give low values 0.27 | locus YIL066C, strain RNR3, hits give low values 0.458 | locus YIL073C, strain SPO22, hits give low values 0.179 | locus YIL125W, strain kgd1, hits give low values 0.0607 | locus YIR030C, strain dcg1, hits give low values 0.42 | [2] 0.375 | locus YJL134W, strain LCB3, hits give low values 0.183 | locus YJL168C, strain set2, hits give low values 0.203 | locus YJL187C, strain SWE1 (second series), hits give low values 0.636 | locus YKL068W, hits give low values 0.0579 | locus YKL085W, strain MDH1 (second series), hits give low values 0.0777 | locus YKL085W, strain MDH1, hits give low values 0.0777 | locus YKL190W, strain CNB1, hits give low values 0.198 | locus YKR001C, strain vps1, hits give low values 0.0676 | locus YLR039C, strain RIC1, hits give low values 0.166 | locus YLR058C, strain SHM2, hits give low values 0.755 | locus YLR102C, strain apc9, hits give low values 0.0756 | locus YLR262C, strain YPT6, hits give low values 0.152 | locus YLR268W, strain sec22, hits give low values 0.076 | locus YLR330W, strain CHS5, hits give low values 0.0909 | locus YLR371W, strain rom2, hits give low values 0.0908 | locus YLR418C, strain cdc73, hits give low values 0.116 | locus YML016C, strain PPZ1, hits give low values 0.228 | locus YML032C, strain rad52, hits give low values 0.7 | locus YML124C, strain tub3, hits give low values 0.174 | locus YMR078C, strain ctf18, hits give low values 0.0861 | locus YMR223W, strain ubp8, hits give low values 0.108 | [3] 0.147 | locus YNL067W, strain RPL9B, hits give low values 0.0907 | locus YNL128W, strain TEP1, hits give low values 0.229 | locus YNL233W, strain BNI4, hits give low values 0.188 | locus YNL250W, strain rad50, hits give low values 0.0988 | locus YNL271C, strain bni1, hits give low values 0.0645 | locus YNL298W, strain CLA4, hits give low values 0.06 | locus YNL307C, strain MCK1, hits give low values 0.0748 | locus YNR052C, strain pop2, hits give low values 0.748 | locus YOL006C, strain TOP1, hits give low values 0.202 | locus YOL147C, strain pex11, hits give low values 0.464 | locus YOR061W, strain CKA2, hits give low values 0.449 | locus YOR069W, strain VPS5, hits give low values 0.0688 | locus YOR136W, strain idh2, hits give low values 0.106 | locus YOR144C, strain elg1, hits give low values 0.646 | locus YOR184W, strain ser1, hits give low values 0.0806 | locus YOR316C, strain cot1, hits give low values 0.0831 | [4] 0.103 | locus YPR119W, strain clb2, hits give low values 0.0703 | locus YPR141C, strain kar3, hits give low values 0.0832 | locus YPR163C, strain tif3, hits give low values 0.0853 | locus YPR167C, strain met16, hits give low values 0.0692 | strain wtn01, hits give low values 0.0763

CCOC(=O)c1ncn2c1CN(C)C(=O)c1cc(F)ccc1-2
inactive: locus YAL013W, strain DEP1, hits give low values 0.994 | locus YAL021C, strain ccr4, hits give low values 1.01 | locus YAL026C, strain drs2, hits give low values 1.02 | locus YAL030W, strain snc1, hits give low values 1.02 | locus YAL040C, strain CLN3, hits give low values 1 | locus YBL061C, strain skt5, hits give low values 1.01 | locus YBR009C, strain hhf1, hits give low values 1.03 | locus YBR023C, strain chs3, hits give low values 1.02 | locus YBR171W, strain sec66, hits give low values 1.02 | locus YBR231C, strain swc5, hits give low values 1.02 | locus YBR279W, strain paf1, hits give low values 1.01 | locus YCL011C, strain gbp2, hits give low values 1.01 | locus YCL016C, strain dcc1, hits give low values 1.02 | locus YCL061C, strain MRC1 (second series), hits give low values 1 | locus YCL061C, strain MRC1, hits give low values 1.02 | locus YCL069W, strain vba3, hits give low values 1.01 | locus YCR088W, strain abp1, hits give low values 1.02 | locus YDL005C, strain med2, hits give low values 1.02 | locus YDL040C, strain nat1, hits give low values 1.02 | locus YDR001C, strain nth1, hits give low values 1.02 | locus YDR069C, strain doa4, hits give low values 1.03 | locus YDR137W, strain rgp1, hits give low values 1 | locus YDR150W, strain NUM1, hits give low values 1.01 | locus YDR159W, strain sac3, hits give low values 1.03 | locus YDR195W, strain ref2 1.02 | locus YDR297W, strain sur2, hits give low values 1.01 | locus YDR334W, strain swr1, hits give low values 1.02 | locus YDR335W, strain msn5, hits give low values 1.02 | locus YDR363W, strain ESC2, hits give low values 0.997 | locus YDR392W, strain spt3, hits give low values 0.994 | locus YEL003W, strain gim4, hits give low values 1.02 | locus YEL037C, strain rad23, hits give low values 1.01 | locus YEL061C, strain CIN8 (second series), hits give low values 1.02 | locus YER002W, strain NOP16, hits give low values 0.993 | locus YER015W, strain faa2, hits give low values 1.01 | locus YER016W, strain bim1, hits give low values 1.01 | locus YER111C, strain swi4, hits give low values 1.01 | locus YER155C, strain BEM2 (second series), hits give low values 1.01 | locus YFR010W, strain ubp6, hits give low values 1.02 | locus YGL167C, strain pmr1, hits give low values 1.03 | locus YGL173C, strain kem1, hits give low values 1.02 | locus YGL227W, strain vid30, hits give low values 1.02 | locus YGL240W, strain doc1, hits give low values 1.04 | locus YGL253W, strain hxk2, hits give low values 1.02 | [1] 1.01 | locus YHR013C, strain ard1, hits give low values 1.03 | locus YHR027C, strain rpn1, hits give low values 1.01 | locus YHR030C, strain SLT2, hits give low values 0.986 | locus YHR079C, strain IRE1, hits give low values 0.997 | locus YHR142W, strain chs7, hits give low values 0.972 | locus YJL092W, strain hpr5, hits give low values 1.02 | locus YJL095W, strain BCK1 (second series), hits give low values 1.02 | [2] 0.997 | locus YJL115W, strain asf1, hits give low values 1.02 | locus YJL129C, strain trk1, hits give low values 1.01 | locus YJL154C, strain vps35, hits give low values 1.02 | locus YJL164C, strain tpk1, hits give low values 1.02 | locus YJL166W, strain qcr8, hits give low values 1.03 | locus YJL187C, strain SWE1, hits give low values 1.02 | locus YJR066W, strain TOR1, hits give low values 0.93 | locus YJR075W, strain HOC1, hits give low values 1 | locus YKL160W, strain elf1, hits give low values 1.01 | locus YKR026C, strain gcn3, hits give low values 1.01 | locus YKR091W, strain srl3, hits give low values 1.01 | locus YLL001W, strain dnm1, hits give low values 1.01 | locus YLL026W, hits give low values 1.02 | locus YLL041C, strain sdh2, hits give low values 1.02 | locus YLR027C, strain aat2, hits give low values 1.02 | locus YLR113W, strain HOG1, hits give low values 1.01 | locus YLR221C, strain rsa3, hits give low values 1.02 | locus YLR258W, strain gsy2, hits give low values 1.02 | locus YLR262C, strain YPT6 (second series), hits give low values 1.02 | locus YLR320W, strain mms22, hits give low values 1.03 | locus YLR342W, strain FKS1, hits give low values 1.02 | locus YLR357W, strain rsc2, hits give low values 1.03 | locus YLR370C, strain arc18, hits give low values 1.02 | locus YLR384C, strain iki3, hits give low values 1.02 | locus YML120C, strain ndi1, hits give low values 1 | locus YMR058W, strain fet3, hits give low values 1.02 | locus YMR125W, strain sto1, hits give low values 1.03 | locus YMR129W, hits give low values 1.01 | locus YMR205C, strain PFK2, hits give low values 1.03 | locus YMR231W, strain pep5, hits give low values 1.01 | [3] 0.985 | locus YNL071W, strain lat1, hits give low values 1.01 | locus YNL175C, strain NOP13, hits give low values 0.999 | locus YNL183C, strain NPR1, hits give low values 0.938 | locus YNL197C, strain WHI3, hits give low values 0.999 | locus YNL209W, strain ssb2, hits give low values 1.02 | locus YNL224C, strain SQS1, hits give low values 1 | locus YNL248C, strain rpa49, hits give low values 0.992 | locus YNL322C, strain KRE1 (second series), hits give low values 1.01 | locus YNR049C, strain mso1, hits give low values 1.02 | locus YOR001W, strain rrp6, hits give low values 1.01 | locus YOR070C, strain gyp1, hits give low values 1.02 | locus YOR080W, strain dia2, hits give low values 1.02 | locus YOR083W, strain WHI5 (second series), hits give low values 1.03 | locus YOR083W, strain WHI5, hits give low values 0.997 | locus YOR106W, strain vam3, hits give low values 1.01 | locus YOR231W, strain MKK1, hits give low values 0.983 | locus YOR265W, strain rbl2, hits give low values 1.02 | locus YOR270C, strain vph1, hits give low values 1.02 | locus YOR290C, strain snf2, hits give low values 1.01 | locus YPL051W, strain arl3, hits give low values 1.01 | [4] 1.01 | locus YPL078C, strain atp4, hits give low values 1 | locus YPL106C, strain sse1, hits give low values 1.04 | locus YPL240C, strain hsp82, hits give low values 1 | locus YPL256C, strain CLN2, hits give low values 0.973
